Bioassay records as filed in PubChem.
CtBP-E1A blk = qHTS Assay for Inhibitors of the CtBP/E1A Interaction | CtBP / adenovirus E1A interaction (AlphaScreen) | AlphaScreen GST-E1A/His-CtBP binding, 1536-well; stronger effect = lower value | activity change, % (test concentration not listed) | actives 0.49% (n = 340,000) | AID 651724, 2012; in the data active means activity change below about -65%; inconclusive means mostly about -30% to -63%
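Homogeneous bead-based format: GST-tagged E1A captured on glutathione donor beads, His-tagged CtBP on nickel acceptor beads; compounds precede bead addition by 2 h at 37 °C.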
IL1B secr inh = qHTS for Inhibitors of Inflammasome Signaling: IL-1-beta AlphaLISA Primary Screen | AID 743279, 2014 | activity change, % at 57.5 µM | THP-1 LPS/ATP IL-1B secretion, AlphaLISA, 16 h; stronger effect = lower value | actives 4.7% (n = 360,000); in the data active means activity change below about -50%; inconclusive means mostly about -30% to -49%
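THP-1 cells pretreated 1 hr with compounds (up to 57.5 uM final), then stimulated with LPS (250 ng/mL final) plus ATP (1.25 mM final); secreted IL-1B measured by AlphaLISA after 16 hr, decreased signal indicating inhibition.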
Six1-Eya2 inh = qHTS Assay for Inhibitors of the Six1/Eya2 Interaction; AlphaScreen GST-Six1/His-Eya2 binding, biochemical; stronger effect = lower value; activity change, % (no concentration beside the values); actives 0.56% (n = 360,000); AID 651725, 2012; in the data active means activity change below about -65%; inconclusive means mostly about -30% to -63%
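Homogeneous AlphaScreen proximity assay pairing GST-Six1 with His-tagged Eya2 (added as 5X mix: 250 nM and 500 nM) in 50 mM Tris pH 8.0, 300 mM NaCl, 1 mM TCEP. Glutathione donor and nickel acceptor beads; 1 h, 37 °C, dark.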
TDP1 cell CPT = qHTS for Inhibitors of human tyrosyl-DNA phosphodiesterase 1 (TDP1): qHTS in cells in presence of CPT; actives 12% (n = 420,000); Potency, µM (titrated, usually from 46.2 µM), inactives show top-dose activity change, negative = growth inhibition, hits mostly inhibitors; chicken DT40 Tdp1-/-;hTDP1 cells + 20 nM CPT, ATP luminescence, 48 h; AID 686979, 2013; further: potency means the concentration at half of the fitted maximal effect; nearly all actives have a fitted effect of over 55% in size
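Chicken DT40 Tdp1-/- cells stably complemented with human TDP1 were seeded at 400 cells/well in medium containing 20 nM camptothecin, exposed to pin-transferred compounds, and grown at 37 °C for at least 48 hr. Viability was read as ATP luminescence.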
TDP1 block = qHTS Assay for Inhibitors of Tyrosyl-DNA Phosphodiesterase (TDP1). AID 485290, 2010. recombinant TDP1, AlphaScreen DNA substrate cleavage. Tyrosyl-DNA phosphodiesterase 1 (Homo sapiens), Q9NUW8. actives 0.28% (n = 350,000). Potency, µM (titrated, usually from 130 µM), inactives show top-dose activity change, negative = inhibition, actives largely listed as inhibitors; further: potency means the concentration at half of the fitted maximal effect; nearly all actives have a fitted effect of over 40% in size
Target sequence (Q9NUW8 whole entry, looked up): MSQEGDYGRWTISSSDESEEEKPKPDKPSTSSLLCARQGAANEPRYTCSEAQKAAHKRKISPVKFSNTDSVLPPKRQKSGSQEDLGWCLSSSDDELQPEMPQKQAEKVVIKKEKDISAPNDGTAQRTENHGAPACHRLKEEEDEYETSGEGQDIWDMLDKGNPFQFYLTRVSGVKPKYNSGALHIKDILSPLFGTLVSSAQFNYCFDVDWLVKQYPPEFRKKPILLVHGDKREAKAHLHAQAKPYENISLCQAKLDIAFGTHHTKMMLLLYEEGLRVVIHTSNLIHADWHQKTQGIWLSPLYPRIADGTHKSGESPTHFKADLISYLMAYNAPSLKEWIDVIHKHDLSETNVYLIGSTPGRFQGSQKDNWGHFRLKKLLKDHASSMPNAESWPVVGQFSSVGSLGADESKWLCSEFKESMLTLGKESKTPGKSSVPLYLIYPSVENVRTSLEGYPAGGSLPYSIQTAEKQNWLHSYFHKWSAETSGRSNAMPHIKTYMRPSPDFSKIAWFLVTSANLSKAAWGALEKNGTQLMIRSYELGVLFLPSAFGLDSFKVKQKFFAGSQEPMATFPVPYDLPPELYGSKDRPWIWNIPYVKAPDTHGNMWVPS
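E. coli-derived human Tdp1, 1 nM final. Cpd preinc 15 min RT; substrate 15 nM final, 5 min RT; AS bead mix 10 ug/ml final, 10 min RT. Signal loss = tyrosine-FITC cleavage. No-enzyme wells = max signal.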
TDP1 cell noCPT = qHTS for Inhibitors of human tyrosyl-DNA phosphodiesterase 1 (TDP1): qHTS in cells in absence of CPT. DT40 Tdp1-/- hTDP1 cells, no CPT, ATP luminescence, 48 h. Potency, µM (top dose mostly 46.2 µM), without a hit: at the top dose activity change, negative = growth inhibition, usual class: inhibitors. actives 15% (n = 420,000). AID 686978, 2013; further: potency means the concentration at half of the fitted maximal effect; nearly all actives have a fitted effect of over 55% in size
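No-CPT arm: Tdp1-/-;hTDP1 DT40 cells (400/well) plus compounds, incubated ≥48 hr at 37 °C. Readout CellTiter-Glo luminescence.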
Starred values were filed as active, the others as inactive; i = inactive; ? = inconclusive; nt = no result given. Hits are enriched below; roughly 18% of the tested compounds scored in any of these assays. Unless noted, the call rests on the fitted dose curve; in most records, active means well fitted curve in the direction sought with a large enough effect; inconclusive means small, poorly fitted or top-dose-only effect, or another doubt; inactive means no such curve, though single readings can be large; an effect the other way counts as inactive or inconclusive. On the % scale 0 is the no-effect control and ±100 the full control effect.

SMILES	CtBP-E1A blk	IL1B secr inh	Six1-Eya2 inh	TDP1 cell CPT	TDP1 block	TDP1 cell noCPT
Cc1ccc(N2C(=O)C3C(C2=O)N2CCCN2C3c2ccccc2)cc1C (configuration not stated)	2	0	2	1%	5%	-7%
CCOC(=O)c1cc2c(=O)n3ccccc3nc2n(Cc2ccco2)c1=NC(=O)c1cc(C)cc(C)c1	nt	nt	nt	1.3µM*	-6%	1.2µM*
C=CCCC(=O)Nc1ccc(Br)cn1	1	-14	13	?	-5%	18µM*
COc1ccc(-c2csc(NC(=S)NC(=O)c3cccs3)n2)cc1OC	?	-16	?	15µM*	0%	12µM*
O=C(CSCc1ccccc1Cl)NCc1ccc(Cl)c(Cl)c1	nt	nt	nt	?	8%	?
CN(C)CCCN(Cc1cc2cc3c(cc2[nH]c1=O)OCO3)C(=S)Nc1ccccc1	20	-62*	0	0%	-1%	-4%
COCCn1c(SCC(=O)Nc2cccc(NC(C)=O)c2)nc2c([nH]c3ccccc32)c1=O	-9	i	?	?	0%	3.3µM*
CCC(C)Nc1nc(-c2ccc3c(c2)NC(=O)CO3)cs1 (configuration not stated)	9	-2	-7	23µM*	5%	?
Clc1cccc(Cc2c(-c3ccco3)nc3ccc(Cl)cn23)c1	3	-59*	?	21µM*	nt	23µM*
CCn1c2ccccc2c2cc(NC(=O)COc3ccc(C)c(C)c3)ccc21	nt	nt	nt	-15%	1%	2%
CC(=O)c1c(C)[nH]c(C(=O)Nc2ccccc2N2CCOCC2)c1C	-19	20	7	?	4%	?
NS(=O)(=O)c1ccc(NC(=O)Cc2c(F)cccc2Cl)cc1	-11	4	2	-5%	0%	-8%
CC1CCN(c2ccccc2NC(=O)c2cc([N+](=O)[O-])ccc2N2CCOCC2)CC1	-6	-8	-27	?	7%	16µM*
CCOc1ccc(NC(=O)c2oc3ccccc3c2NC(=O)c2c(F)cccc2F)cc1	nt	nt	nt	?	9%	?
CCCS(=O)(=O)c1nc(S(=O)(=O)c2ccc(C)cc2)c(NC(C)c2ccccc2)s1 (configuration not stated)	nt	nt	nt	?	5%	10µM*
CC1=C(C(=O)Nc2ccc(C)cc2C)C(c2cccs2)n2nc(SCc3ccc(Cl)cc3)nc2N1 (configuration not stated)	nt	nt	nt	10µM*	0%	12µM*
NC(=O)C1CCN(CC(=O)Nc2ccc3c(c2)OCO3)CC1	-7	6	-4	5%	nt	-20%
CCCCCc1nc2c(=O)n(C)c3ccccc3c2o1	-19	-11	-8	-24%	7%	?
Cc1cc2n(n1)C(c1sccc1C)Nc1c(C)cccc1-2 (configuration not stated)	5	-11	24	?	4%	?
O=C(Nc1cccc(S(=O)(=O)Nc2ccccc2F)c1)c1ccco1	-5	-10	-7	-29%	1%	-27%
Cc1cc(C)cc(-c2nnc(SCC(=O)c3c(N)n(C4CC4)c(=O)[nH]c3=O)o2)c1	-10	3	-1	-4%	-2%	-11%
Cc1ccc2c(c1)=N/C(=N\c1[nH]c(O)c3ccccc13)N=2	-18	-102*	-22	4.1µM*	nt	3.7µM*
CC(C)C[C@@H](CC(=O)N[C@@H](CCC(=O)O)CC(=O)O)NC(=O)[C@@H]1CNCC[C@H]1NC(=O)C[C@@H](NC(=O)C[C@H](CO)NC(=O)[C@@H]1CNCC[C@H]1N)C(C)C	nt	nt	nt	nt	7%	nt
COc1cc(/C=N/n2nnnc2Nc2ccccc2)cc(OC)c1OC	?	?	?	15µM*	5%	18µM*
O=S(=O)(NCCc1nnc2ccc(SCc3cccnc3)nn12)c1ccccc1	nt	-7	14	-12%	5%	-10%
SMILES	CtBP-E1A blk	IL1B secr inh	Six1-Eya2 inh	TDP1 cell CPT	TDP1 block	TDP1 cell noCPT
CNC(=S)N(Cc1ccc(OC)cc1)Cc1cc2cc(C)ccc2[nH]c1=O	1	8	9	6%	-3%	-3%
O=C(CCl)NC1CCCc2ccccc21 (configuration not stated)	1	-98*	0	15µM*	6%	18µM*
NC(=O)CSc1cn(Cc2ccc(F)cc2)c2ccccc12	10	0	-5	?	1%	?
O=C(O)C1CCCCN1S(=O)(=O)c1ccccc1 (configuration not stated)	2	12	4	2%	3%	4%
Fc1c(F)c(F)c(N/N=C/c2c[nH]c3ccccc23)c(F)c1F	0	-87*	-8	?	0%	?
O=C1c2ccccc2OC2(C=Cc3ccccc3O2)N1Cc1ccccc1 (configuration not stated)	-5	0	-6	4.6µM*	1%	18µM*
CCN1/C(=C2/SC(=S)N(NC(C)=O)C2=O)Sc2ccc(OC)cc21	nt	-11	-2	?	nt	?
O=S(=O)(c1ccccc1)N1CCC2(CC1)CN(c1ncccn1)C2	nt	nt	nt	-2%	nt	-11%
COc1ccc(NC(=O)C2CCCN(S(=O)(=O)c3cccs3)C2)cc1OC (configuration not stated)	9	-1	-5	?	3%	?
O=C(CC(=O)c1ccccc1)CC(O)(C=Cc1ccccc1)c1ccccc1 (configuration not stated)	-2	-10	-1	21µM*	nt	16µM*
CC1=CC(C)(C)Nc2ccc(OC(=O)C(C)N3C(=O)c4ccccc4C3=O)cc21 (configuration not stated)	?	0	?	2.1µM*	11%	2.6µM*
COc1ccc(OC)c(/C(O)=C/C(=O)C(=O)Nc2cc(C)cc(C)c2)c1	1	53	-1	?	6%	18µM*
CCCCNC(=O)C[C@@H]1C[C@@]2(C(=O)OC)CCCCC=C2N(Cc2ccc3c(c2)OCO3)C1=O	0	-61*	-6	?	nt	?
CCOC(=O)N1CCC(N2C(=O)c3ccccc3C2Nc2ccc3c(c2)OCCO3)CC1 (configuration not stated)	-5	11	-6	?	8%	?
O=C(CSc1nc(-c2ccccc2)no1)N1CCN(c2ccccc2F)CC1	nt	nt	nt	-28%	3%	-13%
COc1cc(/C=C/C(=O)c2cccs2)cc(OC)c1OC	nt	nt	nt	3.8µM*	24%	1.5µM*
CCOc1ccc(CCNC(=O)c2sc3ncccc3c2-n2cccc2)cc1OCC	nt	nt	nt	26µM*	4%	?
